PubChem BioAssay AID1159580 (chemical genetic matrix, 2015)
Where “and” joins values, the source holds several entries; their conditions need not be identical. Identical values can stand only once. The whole screen tested about 5,500 compounds, of which about 2,000 (36%) were called active. Inconclusive results (about 18%) are left out. Rule as the data show it: active = normalized growth mostly below about 0.91 (no sharp cut-off); inconclusive = no clear call, values can overlap the other calls; inactive = mostly above about 0.92. The list shows a part of the results. Some compounds were tested as several samples or in several runs, with calls that do not always agree.

Test: chemical genetic growth profiling, strain panel (AID 1159580);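 also: tested at 20 µM; growth read once vehicle control cultures reached saturation at 30 °C; 1 = growth at the plate median or of vehicle wells; lower values mean less growth of the strain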
Conditions: S. cerevisiae deletion strains, growth OD

SMILES: C=CCCCCCCCCC(=O)O
- normalized growth (locus YAL021C, strain ccr4, stronger effect = lower value): 0.996 (inactive) and 1 (inactive)
- normalized growth (locus YAL026C, strain drs2, stronger effect = lower value): 0.984 (inactive) and 0.932 (inactive)
- normalized growth (locus YAL030W, strain snc1, stronger effect = lower value): 0.973 (inactive) and 0.992 (inactive)
- normalized growth (locus YBL061C, strain skt5, stronger effect = lower value): 0.968 (inactive) and 1 (inactive)
- normalized growth (locus YBR009C, strain hhf1, stronger effect = lower value): 0.977 (inactive) and 0.983 (inactive)
- normalized growth (locus YBR023C, strain chs3, stronger effect = lower value): 0.977 (inactive) and 0.985 (inactive)
- normalized growth (locus YBR171W, strain sec66, stronger effect = lower value): 0.983 (inactive) and 0.976 (inactive)
- normalized growth (locus YBR231C, strain swc5, stronger effect = lower value): 0.989 (inactive) and 1.01 (inactive)
- normalized growth (locus YBR279W, strain paf1, stronger effect = lower value): 0.975 (inactive) and 0.985 (inactive)
- normalized growth (locus YCL011C, strain gbp2, stronger effect = lower value): 0.978 (inactive) and 0.989 (inactive)
- normalized growth (locus YCL016C, strain dcc1, stronger effect = lower value): 0.988 (inactive) and 0.992 (inactive)
- normalized growth (locus YCL061C, strain MRC1, stronger effect = lower value): 0.99 (inactive) and 0.991 (inactive)
- normalized growth (locus YCL069W, strain vba3, stronger effect = lower value): 0.989 (inactive) and 0.991 (inactive)
- normalized growth (locus YCR088W, strain abp1, stronger effect = lower value): 0.978 (inactive) and 1 (inactive)
- normalized growth (locus YDL005C, strain med2, stronger effect = lower value): 0.962 (inactive) and 1 (inactive)
- normalized growth (locus YDL040C, strain nat1, stronger effect = lower value): 0.974 (inactive) and 0.994 (inactive)
- normalized growth (locus YDR001C, strain nth1, stronger effect = lower value): 0.978 (inactive) and 1 (inactive)
- normalized growth (locus YDR069C, strain doa4, stronger effect = lower value): 0.984 (inactive) and 0.997 (inactive)
- normalized growth (locus YDR137W, strain rgp1, stronger effect = lower value): 0.988 (inactive) and 0.986 (inactive)
- normalized growth (locus YDR159W, strain sac3, stronger effect = lower value): 1 (inactive) and 1.06 (inactive)
- normalized growth (locus YDR195W, strain ref2): 1 (inactive) and 1.09 (inactive)
- normalized growth (locus YDR297W, strain sur2, stronger effect = lower value): 0.978 (inactive) and 0.998 (inactive)
- normalized growth (locus YDR334W, strain swr1, stronger effect = lower value): 0.988 (inactive) and 0.976 (inactive)
- normalized growth (locus YDR335W, strain msn5, stronger effect = lower value): 0.981 (inactive) and 0.965 (inactive)
- normalized growth (locus YDR392W, strain spt3, stronger effect = lower value): 0.898 (inactive) and 0.647 (active)
- normalized growth (locus YEL003W, strain gim4, stronger effect = lower value): 0.984 (inactive) and 0.981 (inactive)
- normalized growth (locus YEL037C, strain rad23, stronger effect = lower value): 0.969 (inactive) and 0.972 (inactive)
- normalized growth (locus YEL061C, strain CIN8 (second series), stronger effect = lower value): 0.982 (inactive) and 0.992 (inactive)
- normalized growth (locus YER015W, strain faa2, stronger effect = lower value): 0.985 (inactive) and 0.992 (inactive)
- normalized growth (locus YER016W, strain bim1, stronger effect = lower value): 0.978 (inactive) and 0.985 (inactive)
- normalized growth (locus YER111C, strain swi4, stronger effect = lower value): 0.981 (inactive) and 1 (inactive)
- normalized growth (locus YER155C, strain BEM2 (second series), stronger effect = lower value): 0.977 (inactive) and 0.947 (inactive)
- normalized growth (locus YFR010W, strain ubp6, stronger effect = lower value): 1.02 (inactive) and 0.951 (inactive)
- normalized growth (locus YGL167C, strain pmr1, stronger effect = lower value): 0.961 (inactive) and 0.995 (inactive)
- normalized growth (locus YGL173C, strain kem1, stronger effect = lower value): 0.984 (inactive) and 0.975 (inactive)
- normalized growth (locus YGL227W, strain vid30, stronger effect = lower value): 0.97 (inactive) and 1 (inactive)
- normalized growth (locus YGL240W, strain doc1, stronger effect = lower value): 0.976 (inactive) and 0.911 (inactive)
- normalized growth (locus YGL253W, strain hxk2, stronger effect = lower value): 0.983 (inactive) and 0.978 (inactive)
- normalized growth (locus YHR013C, strain ard1, stronger effect = lower value): 1.21 [resistant] (active) and 0.965 (inactive)
- normalized growth (locus YHR027C, strain rpn1, stronger effect = lower value): 0.981 (inactive) and 0.971 (inactive)
- normalized growth (locus YHR030C, strain SLT2, stronger effect = lower value): 0.948 (inactive) and 0.105 (active)
- normalized growth (locus YHR079C, strain IRE1, stronger effect = lower value): 0.979 (inactive) and 0.111 (active)
- normalized growth (locus YHR142W, strain chs7, stronger effect = lower value): 1.01 (inactive) and 0.926 (inactive)
- normalized growth (locus YJL092W, strain hpr5, stronger effect = lower value): 0.979 (inactive) and 0.99 (inactive)
- normalized growth (locus YJL095W, strain BCK1 (second series), stronger effect = lower value): 0.98 (inactive) and 0.996 (inactive)
- normalized growth (locus YJL095W, strain BCK1, stronger effect = lower value): 0.974 (inactive) and 0.136 (active)
- normalized growth (locus YJL115W, strain asf1, stronger effect = lower value): 0.974 (inactive) and 0.969 (inactive)
- normalized growth (locus YJL129C, strain trk1, stronger effect = lower value): 0.984 (inactive) and 0.778 (active)
- normalized growth (locus YJL154C, strain vps35, stronger effect = lower value): 0.978 (inactive) and 0.995 (inactive)
- normalized growth (locus YJL164C, strain tpk1, stronger effect = lower value): 0.973 (inactive) and 0.929 (inactive)
- normalized growth (locus YJL166W, strain qcr8, stronger effect = lower value): 0.993 (inactive) and 0.959 (inactive)
- normalized growth (locus YJL187C, strain SWE1, stronger effect = lower value): 0.979 (inactive) and 0.99 (inactive)
- normalized growth (locus YJR066W, strain TOR1, stronger effect = lower value): 0.928 (inactive) and 0.0525 (active)
- normalized growth (locus YKL160W, strain elf1, stronger effect = lower value): 0.997 (inactive) and 0.97 (inactive)
- normalized growth (locus YKR026C, strain gcn3, stronger effect = lower value): 0.951 (inactive) and 0.98 (inactive)
- normalized growth (locus YKR091W, strain srl3, stronger effect = lower value): 0.986 (inactive) and 0.997 (inactive)
- normalized growth (locus YLL001W, strain dnm1, stronger effect = lower value): 0.978 (inactive) and 0.993 (inactive)
- normalized growth (locus YLL026W, stronger effect = lower value): 0.975 (inactive) and 0.996 (inactive)
- normalized growth (locus YLL041C, strain sdh2, stronger effect = lower value): 0.992 (inactive) and 0.988 (inactive)
- normalized growth (locus YLR027C, strain aat2, stronger effect = lower value): 0.987 (inactive) and 0.983 (inactive)
- normalized growth (locus YLR113W, strain HOG1, stronger effect = lower value): 1.1 (inactive) and 0.156 (active)
- normalized growth (locus YLR221C, strain rsa3, stronger effect = lower value): 0.984 (inactive) and 0.937 (inactive)
- normalized growth (locus YLR258W, strain gsy2, stronger effect = lower value): 0.981 (inactive) and 1.01 (inactive)
- normalized growth (locus YLR262C, strain YPT6 (second series), stronger effect = lower value): 0.978 (inactive) and 0.977 (inactive)
- normalized growth (locus YLR320W, strain mms22, stronger effect = lower value): 0.998 (inactive) and 0.925 (inactive)
- normalized growth (locus YLR342W, strain FKS1, stronger effect = lower value): 0.98 (inactive) and 0.989 (inactive)
- normalized growth (locus YLR357W, strain rsc2, stronger effect = lower value): 0.948 (inactive) and 0.927 (inactive)
- normalized growth (locus YLR370C, strain arc18, stronger effect = lower value): 0.987 (inactive) and 1 (inactive)
- normalized growth (locus YLR384C, strain iki3, stronger effect = lower value): 0.968 (inactive) and 0.985 (inactive)
- normalized growth (locus YML120C, strain ndi1, stronger effect = lower value): 0.997 (inactive) and 0.931 (inactive)
- normalized growth (locus YMR058W, strain fet3, stronger effect = lower value): 0.981 (inactive) and 0.952 (inactive)
- normalized growth (locus YMR125W, strain sto1, stronger effect = lower value): 0.938 (inactive) and 0.956 (inactive)
- normalized growth (locus YMR129W, stronger effect = lower value): 0.993 (inactive) and 0.997 (inactive)
- normalized growth (locus YMR205C, strain PFK2, stronger effect = lower value): 0.966 (inactive) and 1.04 (inactive)
- normalized growth (locus YMR231W, strain pep5, stronger effect = lower value): 0.97 (inactive) and 0.951 (inactive)
- normalized growth (locus YNL071W, strain lat1, stronger effect = lower value): 0.982 (inactive) and 0.953 (inactive)
- normalized growth (locus YNL183C, strain NPR1, stronger effect = lower value): 0.933 (inactive) and 0.0268 (active)
- normalized growth (locus YNL209W, strain ssb2, stronger effect = lower value): 0.979 (inactive) and 0.984 (inactive)
- normalized growth (locus YNL248C, strain rpa49, stronger effect = lower value): 1.01 (inactive) and 0.852 (active)
- normalized growth (locus YNL322C, strain KRE1 (second series), stronger effect = lower value): 0.981 (inactive) and 0.991 (inactive)
- normalized growth (locus YNR049C, strain mso1, stronger effect = lower value): 0.979 (inactive) and 0.992 (inactive)
- normalized growth (locus YOR001W, strain rrp6, stronger effect = lower value): 0.987 (inactive) and 0.93 (inactive)
- normalized growth (locus YOR070C, strain gyp1, stronger effect = lower value): 0.974 (inactive) and 0.975 (inactive)
- normalized growth (locus YOR080W, strain dia2, stronger effect = lower value): 0.965 (inactive) and 0.987 (inactive)
- normalized growth (locus YOR083W, strain WHI5, stronger effect = lower value): 1.01 (inactive) and 0.909 (inactive)
- normalized growth (locus YOR106W, strain vam3, stronger effect = lower value): 1.01 (inactive) and 0.925 (inactive)
- normalized growth (locus YOR231W, strain MKK1, stronger effect = lower value): 0.953 (inactive) and 0.105 (active)
- normalized growth (locus YOR265W, strain rbl2, stronger effect = lower value): 0.981 (inactive) and 0.986 (inactive)
- normalized growth (locus YOR270C, strain vph1, stronger effect = lower value): 1.01 (inactive) and 0.771 (active)
- normalized growth (locus YOR290C, strain snf2, stronger effect = lower value): 0.992 (inactive) and 0.916 (inactive)
- normalized growth (locus YPL051W, strain arl3, stronger effect = lower value): 0.986 (inactive) and 0.967 (inactive)
- normalized growth (locus YPL078C, strain atp4, stronger effect = lower value): 0.982 (inactive) and 0.88 (active)
- normalized growth (locus YPL106C, strain sse1, stronger effect = lower value): 0.988 (inactive) and 1.04 (inactive)
- normalized growth (locus YPL240C, strain hsp82, stronger effect = lower value): 0.986 (inactive) and 1 (inactive)
- normalized growth (locus YPL256C, strain CLN2, stronger effect = lower value): 1.01 (inactive) and 0.114 (active)
